About 150 (12%) of roughly 1,300 compounds were called active. Not shown: some 30% with an inconclusive outcome. The sample holds actives, similar compounds and a random draw of the others, so the mix is not that of the screen. Values without a mark were called inactive. Calls follow the shape of the dose curve; as a rule, active = well fitted cell-killing curve with a large enough effect; inconclusive = small, poorly fitted or top-dose-only effect, or effect the other way; inactive = flat fitted curve, though single readings scatter.
Assay: qHTS of small molecules that selectively kill Giardia lamblia: Hit Validation in HepG2 cytotox;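 also: compound exposure lasted overnight at 37 deg C; nearly all actives have a fitted effect of over 55% in size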;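 as to activity change, negative = cytotoxicity: viability measured as cellular ATP by ATPLite luminescence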
Conditions: cell viability; Potency: HepG2 cytotoxicity; series mostly up to 38.3 µM; activity change, negative = cytotoxicity: at the top concentration
How it was run: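 Counterscreen cytotoxicity: ATPLite luminescence (15 min, room temperature) measured in HepG2 cells exposed overnight at 37 deg C to pin-transferred compound (23 nL) after overnight pre-incubation.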
% is scaled to controls: 0 for no effect and ±100 for the full control effect; potency is read from the fitted curve at half-maximal effect.

| SMILES | activity change, negative = cytotoxicity | Potency |
| --- | --- | --- |
| FC(F)(F)c1ccc2c(c1)N1CCCC1CN2 (stereo not given) | 0.308% |  |
| COc1ccc(S(=O)(=O)N2CCOCC2)cc1NC(=O)COc1cccnc1[N+](=O)[O-] | 4.96% |  |
| CC(=NN1CC(=O)NC1=O)c1ccc([N+](=O)[O-])o1 | -8.95% |  |
| COc1cc2sc(-c3ccccc3OC)c(-c3ccc(O)cc3)c2cc1OC | -0.122% |  |
| O=[N+]([O-])c1cccc2nc3ccccc3c(NCCCn3ccnc3[N+](=O)[O-])c12 |  | 0.0736 µM (active) |
| Cc1ccc(CC(=O)Nc2ncc([N+](=O)[O-])s2)cc1 | 3.03% |  |
| O=C(Nc1ccc(F)cc1)C1CCN(C(=O)c2ccc([N+](=O)[O-])cc2)CC1 | -6.84% |  |
| Cc1ccccc1C(=O)N1CCN(c2ccc(NC(=O)c3ccc([N+](=O)[O-])o3)cc2)CC1 |  | 3.29 µM (active) |
| C[C@H]1CN=C(N(C)C)N1CCC1CCCC1 | 0.237% |  |
| CC(C)CNC(=S)NC(=O)c1csc([N+](=O)[O-])c1 | -0.544% |  |
| Nc1c(Cl)cc(C2=NCCn3c2c2ccc(C(F)(F)F)cc2[n+]3[O-])cc1Cl | -4.92% |  |
| O=[N+]([O-])c1ccc(CSc2nnc(-c3cccnc3)o2)cc1 | -7.7% |  |
| COc1ccc(-n2nc([N+](=O)[O-])c(=NCCCN3CCCC3=O)n2O)cc1 | 8.35% |  |
| Cc1c(NC(=O)c2cc(-c3ccc(Cl)c(Cl)c3)on2)c(=O)n(-c2ccccc2)n1C | 4.57% |  |
| Cc1ccc(CNC(=O)c2cc(-c3ccccc3C)n(CC3CC(c4cccc([N+](=O)[O-])c4)=NO3)n2)cc1 (stereo not given) | -0.0005% |  |
| O=C(COc1cccnc1[N+](=O)[O-])Nc1cccc(S(=O)(=O)N2CCCCC2)c1 | 7.3% |  |
| O=C(NC(=S)Nc1ccc(CN2CCOCC2)cc1)c1ccc([N+](=O)[O-])cc1Cl | 8.14% |  |
| O=c1c([N+](=O)[O-])cccn1Cc1ccccc1Cl | 1.04% |  |
| COc1cc(/C=C2\SC(=O)N(Cc3ccc(F)cc3)C2=O)cc([N+](=O)[O-])c1O | -2.93% |  |
| CCc1nc2cc([N+](=O)[O-])c([N+](=O)[O-])cc2[nH]1 | 17.5% |  |
| CCC(C)Nc1ccc(NC(C)CC)cc1 (stereo not given) |  | 0.165 µM (active) |
| Cc1ccc(S(=O)(=O)N2[C@@H](c3ccc(Cl)cc3)C(C(=O)O)=CC[C@H]2c2cccc(Cl)c2)cc1 | 4.59% |  |
| CCCCCCCC(=O)N/N=C/c1ccc([N+](=O)[O-])o1 | 16.1% |  |
| CC1CCN(c2ccc(-c3ccc(NC(=O)C(F)(F)F)cc3)nn2)CC1 |  | 4.14 µM (active) |
| CCOC(=O)CN1C(=O)S/C(=C/c2cccc([N+](=O)[O-])c2O)C1=O | 0.776% |  |

— PubChem BioAssay AID588382 (National Center for Advancing Translational Sciences (NCATS), 2011)
